From PubChem BioAssay (NCI)
This is part of a sample that, as a whole, favours compounds with a hit. Of some 83,000 tested, about 20% had one in any assay.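 A percent growth of 40 corresponds to 60% growth inhibition; 0 means no net growth; -100 means all cells died. Active threshold: below 10.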 Values without a mark were called inactive. Active and inactive are the calls of the source.

What follows are compounds tested on RPMI-8226 leukemia (assay: NCI-60 one-dose screen, 48 h (100 = growth as untreated, 0 = no growth, -100 = all killed)). Conditions: 10 µM unless noted.

Row | SMILES | growth
1 | Cn1cnc([N+](=O)[O-])c1N1c2ccncc2Sc2ccncc21 | 85.8%
2 | O=C(Nc1ccccc1F)Nc1ccccc1Cl | 78.8%
3 | CCCOC(=O)c1ccc([N+](=O)[O-])o1 | 97.5%
4 | COc1cc(/C=C/C(=O)c2ccc(Oc3ncnc4ccccc34)cc2)cc(OC)c1OC | 24.3%
5 | COc1ccc(/C=C2\CS(=O)(=O)C/C(=C\c3ccc(OC)cc3)C2=O)cc1 | -41.2% (active)
6 | CC(NCCC(c1ccccc1)c1ccccc1)c1ccccc1 (centres undefined) | 26.3%
7 | O=C(/C=C/c1ccco1)c1cccc(Nc2nc(Nc3ccccc3)nc(Nc3ccccc3)n2)c1 | 38.8%
8 | Cc1cc(NCCN(C(C)C)C(C)C)nc(/N=C(\N)Nc2ccc(Cl)c(C(F)(F)F)c2)n1 | -65.7% (active)
9 | O=S1(=O)N(CCNc2nccc(-c3c(-c4cccc(O)c4)nc4sccn34)n2)CCN1Cc1ccccc1 | 47.4%
10 | Clc1ccc(CN2COc3c(ccc4cccnc34)C2)cc1Cl | -19.3% (active)
11 | CCC(C)Nc1ccc(N)cc1 (centres undefined) | -25.4% (active)
12 | CC1(C)N=C(N)N=C(N)N1c1ccc(OCC(=O)Nc2ccccc2)c(Cl)c1 | 34.5%
13 | COc1ccc2c(c1)C(=O)/C(=C/c1ccc(OCC(=O)c3ccc(Cl)cc3)cc1)O2 | 58.9%
14 | Cc1cccc(NC(=O)CCc2ccc(N3C(N)=NC(N)=NC3(C)C)cc2)c1 | 32%
15 | COc1ccc2c(c1)C(=O)/C(=C/c1cccc(OCC(=O)c3ccccc3)c1)O2 | -49.6% (active)
16 | NC(CSC(c1ccccc1)(c1ccccc1)c1ccc(F)cc1)C(=O)O (centres undefined) | -25.9% (active)

Row | SMILES | growth
17 | Cn1c(I)c(C#C[Si](C)(C)C)c(=O)[nH]c1=O | 46.5%
18 | Nc1ccc(S(=O)(=O)Nc2ccnn2-c2ccccc2)cc1 | 117%
19 | Cc1cn(C2CC(F)C(CO)O2)c(=O)[nH]c1=O (centres undefined) | 82.5%
20 | CCCN1C(=O)CSC1=Nc1ccc2cc3ccc(N=C4SCC(=O)N4CCC)cc3nc2c1 | 1.65% (active)
21 | CC(=O)c1cc2c(c(O)c1C)C(=O)C(=O)c1c(O)cccc1-2 | -32.4% (active)
22 | CC(C)(C)NC(C1=CC(C)(C)c2ccccc2C1=O)c1ccccc1 (centres undefined) | -44.9% (active)
23 | CCC1(C(N)=O)CC2C=CC1CC2 (centres undefined) | 89.1%
24 | C=C1C(=O)O[C@H]2[C@H]1CC/C(C(=O)Nc1ccc(OC)c(C(N)=O)c1O)=C\CC[C@@]1(C)O[C@@H]21 | 70.8%
25 | Nc1nc2ccc(CNc3ccc(C(=O)NC(CC(=O)O)C(=O)O)cc3)cc2c(=O)[nH]1 (centres undefined) | 44.3%
26 | CCOC(=O)NNc1nncc2ccccc12 | 105%
27 | COc1ccc2c(c1)nnc1c3cccnc3[nH]c21 | -41.9% (active)
28 | CC1(C)N=C(N)N=C(N)N1c1ccc(F)c(C(F)(F)F)c1 | 50.4%
29 | O=C1CN(CCN2CC(=O)NC(=O)C2)CC(=O)N1 | 88.1%
30 | CC1(C)N=C(N)N=C(N)N1c1cccc(CCCCc2ccccc2)c1 | -50% (active)
31 | CC(=O)c1ccc2c(c1)C1C=CCC1[C@H](c1cc3c(cc1Br)OCO3)N2 (some centres undefined) | 9.1% (active)
32 | Clc1ccc2c(c1)nnn1c3ncccc3c(Br)c21 | 83.2%

The compounds below were run on OVCAR-8 ovarian in the same assay as above. Conditions: 10 µM unless noted.

Row | SMILES | growth
33 | Cn1cnc([N+](=O)[O-])c1N1c2ccncc2Sc2ccncc21 | 83.4%
34 | O=C(Nc1ccccc1F)Nc1ccccc1Cl | 101%
35 | COc1ccc(/C=C2\CS(=O)(=O)C/C(=C\c3ccc(OC)cc3)C2=O)cc1 | -44.8% (active)
36 | CC(NCCC(c1ccccc1)c1ccccc1)c1ccccc1 (centres undefined) | 84.3%
37 | O=C(/C=C/c1ccco1)c1cccc(Nc2nc(Nc3ccccc3)nc(Nc3ccccc3)n2)c1 | 49.5%
38 | Cc1cc(NCCN(C(C)C)C(C)C)nc(/N=C(\N)Nc2ccc(Cl)c(C(F)(F)F)c2)n1 | -79.2% (active)
39 | Clc1ccc(CN2COc3c(ccc4cccnc34)C2)cc1Cl | -24% (active)
40 | CC1(C)N=C(N)N=C(N)N1c1ccc(OCC(=O)Nc2ccccc2)c(Cl)c1 | 21.9%
41 | COc1ccc2c(c1)C(=O)/C(=C/c1ccc(OCC(=O)c3ccc(Cl)cc3)cc1)O2 | 84.9%
42 | Cc1cccc(NC(=O)CCc2ccc(N3C(N)=NC(N)=NC3(C)C)cc2)c1 | 47.7%
43 | CCn1c(SC)nnc1-c1cc2c([nH]c3ccccc32)c(-c2cccc(O)c2)n1 | 25.4%
44 | CC(=O)N1N=C2N(Cc3ccccc3)C(=O)c3c(sc4c3CCCC4)N2C1c1cn(-c2ccccc2)nc1-c1ccc(Cl)cc1 (centres undefined) | 100%
45 | COc1ccc2c(c1)C(=O)/C(=C/c1cccc(OCC(=O)c3ccccc3)c1)O2 | -29.9% (active)
46 | NC(CSC(c1ccccc1)(c1ccccc1)c1ccc(F)cc1)C(=O)O (centres undefined) | 11.1%
47 | CC1=C[S+](c2ccccc2)c2cccc3cc4ccccc4c1c23 (centres undefined) | -9.27% (active)
48 | Cn1c(I)c(C#C[Si](C)(C)C)c(=O)[nH]c1=O | -11.7% (active)

Row | SMILES | growth
49 | COc1ccc2c(-c3ccc(F)cc3)c(C#N)c(=NC(C)=O)oc2c1 | 50.2%
50 | Nc1ccc(S(=O)(=O)Nc2ccnn2-c2ccccc2)cc1 | 93.7%
51 | Cc1cn(C2CC(F)C(CO)O2)c(=O)[nH]c1=O (centres undefined) | 90.4%
52 | CCCN1C(=O)CSC1=Nc1ccc2cc3ccc(N=C4SCC(=O)N4CCC)cc3nc2c1 | 37.2%
53 | CC(C)(C)NC(C1=CC(C)(C)c2ccccc2C1=O)c1ccccc1 (centres undefined) | -47.9% (active)
54 | CC(=O)N1N=C(CCC(=O)c2nc3ccc([N+](=O)[O-])cc3[nH]2)OC1c1ccc(O)cc1 (centres undefined) | 105%
55 | CCC1(C(N)=O)CC2C=CC1CC2 (centres undefined) | 61.2%
56 | Nc1nc2ccc(CNc3ccc(C(=O)NC(CC(=O)O)C(=O)O)cc3)cc2c(=O)[nH]1 (centres undefined) | 13.1%
57 | CCOC(=O)NNc1nncc2ccccc12 | 98.2%
58 | COc1ccc2c(c1)nnc1c3cccnc3[nH]c21 | 3.13% (active)
59 | CC1(C)N=C(N)N=C(N)N1c1ccc(F)c(C(F)(F)F)c1 | 8.44% (active)
60 | O=C1CN(CCN2CC(=O)NC(=O)C2)CC(=O)N1 | 103%
61 | COc1ccc(/C(Cl)=N/N=C(\Cl)c2cc(OC)c(OC)c(OC)c2)cc1OC(C)=O | 79.9%
62 | CC1(C)N=C(N)N=C(N)N1c1cccc(CCCCc2ccccc2)c1 | 0.546% (active)
63 | CC(=O)c1ccc2c(c1)C1C=CCC1[C@H](c1cc3c(cc1Br)OCO3)N2 (some centres undefined) | 16.8%
64 | Clc1ccc2c(c1)nnn1c3ncccc3c(Br)c21 | 71.9%
